Sampled rows, rich in hits. Any-hit rate of the full collection: about 2.6%.
p53ts 39C kill = qHTS Screen for Compounds that Selectively Target Cancer Cells with p53 Mutations: Cytotoxicity of p53ts Cells at the Nonpermissive Temperature. 1.5% of 130,000 active. Potency, µM (series often up to 46.1 µM), usual class: cytotoxic. H1299-p53A138V viability at 39C, ATP luminescence, 24 h; note: nearly all actives have a fitted effect of over 55% in size
Luciferase inh = qHTS Assay for Inhibitors of Firefly Luciferase; Luciferin 4-monooxygenase (Photinus pyralis), P08659; purified firefly luciferase, luminescence, 8 min; Potency, µM (titrated, usually from 57.1 µM), usual class: inhibitors; 2.2% of 72,000 active; note: nearly all actives have a fitted effect of over 40% in size
Target sequence (P08659 whole entry, looked up): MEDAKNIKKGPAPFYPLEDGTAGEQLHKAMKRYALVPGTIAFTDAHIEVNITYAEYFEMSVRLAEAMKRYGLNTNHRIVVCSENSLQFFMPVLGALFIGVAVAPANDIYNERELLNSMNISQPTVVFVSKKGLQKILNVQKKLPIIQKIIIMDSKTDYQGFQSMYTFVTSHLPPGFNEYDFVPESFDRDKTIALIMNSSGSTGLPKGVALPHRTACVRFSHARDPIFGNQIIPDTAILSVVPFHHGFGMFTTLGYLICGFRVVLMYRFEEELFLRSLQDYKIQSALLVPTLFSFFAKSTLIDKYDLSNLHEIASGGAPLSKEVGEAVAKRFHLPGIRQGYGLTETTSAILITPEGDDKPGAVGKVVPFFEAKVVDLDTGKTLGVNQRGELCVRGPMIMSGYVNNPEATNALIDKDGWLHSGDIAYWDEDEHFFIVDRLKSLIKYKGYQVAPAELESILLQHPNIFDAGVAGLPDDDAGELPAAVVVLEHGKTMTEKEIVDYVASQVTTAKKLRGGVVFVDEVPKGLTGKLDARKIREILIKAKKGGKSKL
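Titration-based qHTS; buffer 50 mM imidazole pH 7.2, 50 mM KCl, 7 mM MgCl2, 10 uM ATP, 0.01% Tween 20, 0.05% BSA; luciferase/luciferin detector mix added after compound; 8 min, ambient; luminescence.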
p53ts 32C tox = qHTS Screen for Compounds that Selectively Target Cancer Cells with p53 Mutations: Cytotoxicity of p53ts Cells at the Permissive Temperature | H1299-p53A138V at 32C, ATP luminescence viability, 24 h | Potency, µM (highest dose often 46.1 µM), actives largely listed as cytotoxic | 0.93% of 130,000 active; note: nearly all actives have a fitted effect of over 55% in size
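Cells: H1299 p53ts (A138V), 600/well, pre-incubated 16–30 h at 37C. Cpd up to 46 uM, 24 h, 32C. Readout: ATPlite luminescence, 20 min RT. Normalization: DMSO vs tamoxifen 100 uM. AC50 by Hill equation.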
Numbers stand for hits; – = inactive; ? = inconclusive; · = no result shown; ! = not active in a repeat; [ ] = dose if it differs, or a comment. Calls come from the whole dose curve; as a rule, active = well fitted curve in the direction sought with a large enough effect; inconclusive = small, poorly fitted or top-dose-only effect, or another doubt; inactive = no such curve, though single readings can be large; an effect the other way counts as inactive or inconclusive.

SMILES	p53ts 39C kill	Luciferase inh	p53ts 32C tox
c1cncc(-c2nc(-c3ccco3)cs2)c1	–	–	–
Cc1csc(NC(=O)CCn2c(=O)sc3ccccc32)n1	–	–	–
COc1ccc(-c2onc(C)c2C)cc1S(=O)(=O)N1CCN(c2cc(C)ccc2C)CC1	–	·	–
Cc1ccc(OCc2cc(=O)n3c4c(sc3n2)CCCC4)cc1C	–	·	–
COc1ccc(O)c(C(=O)CC(=O)c2ccc(F)cc2)c1	6.3µM	25µM	6.3µM
Cc1nn(CCCC(=O)NCCc2ccc(Cl)cc2)c(=O)c2c1sc1ccccc12	20µM	·	?
Cc1nn(C(=O)c2cccs2)c(N)c1-c1ccccc1	?	16µM	13µM
CC(=O)N1CCc2cc(NC(=O)c3ccc(C)cc3)ccc21	10µM	6.3µM	6.3µM
O=C(NCc1cccnc1)c1cccc(NC(=O)c2ccco2)c1	–	–	–
CCOc1ccc(C(=O)Nc2ccc3nc(Nc4cccc(C(F)(F)F)c4)cc(C)c3c2)cc1OCC	·	·	–
CSc1ncc(C(=O)N2CCN(c3cc(C)ccc3C)CC2)c(C)n1	·	·	–
CC1=C(C(=O)Nc2ccc(C)cc2C)C(c2ccc(O)cc2)n2nnnc2N1 (centres undefined)	–	·	–
O=C(Nc1cnc2ccccc2c1)N1CCCCC1	?	10µM	?
COc1cc2c(cc1C(F)(F)F)N(C(=O)Nc1cc(F)cc(-c3cccnc3)c1)CC2	?	–	?
Cc1ccc(S(=O)(=O)Nc2cc3c(cc2C)n(C)c(=O)c(=O)n3C)cc1	–	·	–
COc1ccc(-c2cc(=O)c3ccc(O)cc3o2)cc1	?	–[11.4 µM]	?
O=C(Nc1ccc(-c2nc3ccccc3[nH]2)cc1)c1ccco1	?	3.98µM	?
Cc1ccc(NC(=O)c2noc3c2CCCCC3)cc1	?	13µM	?
CCOc1ccc(NC(=O)c2ccco2)cc1	10µM	13µM	10µM
c1cncc(-c2nc(-c3ccc4c(c3)OCO4)cs2)c1	?	13µM	?
Cc1cccc(OCc2nc(-c3nonc3N)no2)c1C	–	–	?
Cc1ccn2c(Nc3ccccc3C)c(-c3ccc(N4CCOCC4)cc3)nc2c1	–	·	–
Cc1ccc(NC(=O)CN2C=NS(=O)(=O)c3ccccc32)c(C)c1	–	·	–
CCCOc1ccc(N)cc1N	–	–	20µM
O=C1c2ccccc2-c2onc3ccc(NCCCn4ccnc4)c1c23	?	–	–
SMILES	p53ts 39C kill	Luciferase inh	p53ts 32C tox
O=C(Nc1ccc(OC(=O)c2cccs2)cc1)c1ccco1	–	25µM	–
Cc1ccc2c(c1)C(=O)OC(C(=O)Nc1ncc(Cc3ccccc3)s1)C2 (centres undefined)	–	·	–
COc1ccc(-c2cn3ccccc3n2)cc1OC	5µM	3.2µM	3.2µM
COc1cccc(CNC(=O)c2cnc(N3CCCC3)nc2C)c1	–	·	–
CCOC(=O)c1c(C)[nH]c(CCC(=O)Nc2cc(C)cc(C)c2)c1C	–	·	–
Cc1nn(C(=O)c2ccc3c(c2)OCO3)c(N)c1-c1ccccc1	?	2µM	13µM
Cc1ccc2nc(-c3ccc(Cl)c(NC(=O)COc4ccc(C(C)C)cc4)c3)oc2c1	–	·	–
CCCC(=O)N1CCc2cc(-c3nc(N)sc3C)ccc21	–	?	–
O=C(c1csnn1)N1CCC[C@@]2(CCN(c3ccccn3)C2)C1	–	–[11.4 µM]	–
Cc1c(C(=O)Nc2ccc(F)c(Cl)c2)sc2nc3n(c(=O)c12)CCC3	–	·	?
CCN(CC)CCOC(=O)c1ccc(NC(=O)c2cc3cc(OC)ccc3oc2=O)cc1	–	·	–
CC(=O)c1ccc(N2CCN(c3ncnc4c3nc3n4CCCC3)CC2)cc1	·	·	–
CCOC(=O)C(C)(C)[C@H](O)C(C)C	–[9.22 µM]	–[11.4 µM]	–[9.22 µM]
Cc1ccccc1Nc1c(-c2ccc(N3CCOCC3)cc2)nc2ccc(Cl)cn12	10µM	·	?
CN(C(=O)c1ccc2c(c1)N(Cc1ccc(F)cc1)C(=O)c1ccccc1S2(=O)=O)C1CCCCC1	–	·	–
COC(=O)c1sc2cccc(F)c2c1S(=O)(=O)NCc1ccc(F)cc1	–	·	–
COc1cc(NC(=O)c2noc3c2CC(C(C)(C)C)CC3)cc(OC)c1OC (centres undefined)	–	·	–
CCN1CCN(c2cc(C)c3cc(NC(=O)c4cc(OC)cc(OC)c4)ccc3n2)CC1	2.5µM	·	?
COC(=O)c1ccc2oc(=O)c(S(=O)(=O)c3ccc(C)cc3)cc2c1	?	·	–
Cc1ccccc1Nc1nn2c(=O)c3ccc(C(=O)NCc4ccccc4)cc3nc2s1	–	·	–

Screening data (PubChem BioAssay)
